This passage reports binding signal results from publication PMC7819943, “Rice protein-binding microarrays: a tool to detect cis-acting elements near promoter regions in rice”.

In all, about 39,000 sequences were measured (“fluorescence intensity (a.u.)”: median about 4,300, highest 2% from about 39,000 on). The full list was thinned out, with the highest values kept by preference.

For the experiment, the target named is T1, OsSMF1 (Oryza sativa, UniProt Q6ZLB0 1-436).
T1 sequence: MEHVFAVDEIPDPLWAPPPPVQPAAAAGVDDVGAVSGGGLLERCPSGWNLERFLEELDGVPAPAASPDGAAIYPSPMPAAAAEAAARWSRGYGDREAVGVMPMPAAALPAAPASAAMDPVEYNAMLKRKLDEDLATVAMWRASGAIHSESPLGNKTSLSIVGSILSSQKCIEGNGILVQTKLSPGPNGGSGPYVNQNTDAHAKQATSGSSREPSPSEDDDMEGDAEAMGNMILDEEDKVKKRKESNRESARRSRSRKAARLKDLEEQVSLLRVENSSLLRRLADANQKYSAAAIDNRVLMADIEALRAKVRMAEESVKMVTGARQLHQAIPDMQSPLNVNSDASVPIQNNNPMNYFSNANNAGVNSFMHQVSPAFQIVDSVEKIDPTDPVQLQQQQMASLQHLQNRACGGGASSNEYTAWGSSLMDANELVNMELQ
The experiment can be described thus: protein-binding microarray (RPBM); PBS, 2% BSA, 51.3 ng/ul salmon testes DNA, 50 uM zinc acetate, 200 nM TF, 25 C, 1 h; high values mean tight binding. The following applies: protein: recombinant; tags: N-terminal polyhistidine and DsRed monomer fusion (pET32a); chain copies: 2; label: CyDye5-dUTP incorporated in the synthesized complementary strand; 3' TTTTT single-stranded linker to array surface; dsDNA, one strand shown. The essentials:
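For the binding signal, per-feature fluorescence intensity was read in arbitrary units on an Axon 4000B scanner. Before scanning, a 2% BSA-blocked custom Agilent array made double-stranded with Cy5-dUTP was washed after 1 h at 25 °C with 200 nM protein and 50 µM zinc acetate. The proteins were Ni–NTA-purified transcription factors with N-terminal polyhistidine and DsRed fusions, expressed in E. coli BL21-CodonPlus.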
With “ACGAATTTATTAAGCCTAATTAATCCGTTATTAGCAAATGCGGAGTCACCTAGTGCAG”, the binding signal is 6210 fluorescence intensity (a.u.).

On to “TTGATTGAAATTGGAGATGATGTGACTGAAAAGTTGTGTGCGGAGTCACCTAGTGCAG”, for which the binding signal was 4220 fluorescence intensity (a.u.).

Take “TTGATGGAGATGGGAGTTGGTGCGGATGTCCTTGTCGCCCCGGAGTCACCTAGTGCAG”: the binding signal is 3200 fluorescence intensity (a.u.).

For the sequence “GCCACGGTCTCGTTGTGATGTTGTGATATTAGGTTCACTGCGGAGTCACCTAGTGCAG”, the binding signal is 46600 fluorescence intensity (a.u.).

Turning to “CTAGAATGAGTGTTATGGCAGAGTGGTAGATGCTTGAAAACGGAGTCACCTAGTGCAG”, the binding signal was 29600 fluorescence intensity (a.u.).

On to “GGATCCGGGCATCTGGCTGCCCCGCCGCCACTCCGCCTAGCGGAGTCACCTAGTGCAG”, for which the binding signal was 3330 fluorescence intensity (a.u.).

As to “GTCCGATCGGACGCACCACGCATCCTAGCCGTCCACGCCACGGAGTCACCTAGTGCAG”, the binding signal is 3180 fluorescence intensity (a.u.).

Consider “AACTCCTCGCCACCACGCCGCTTTATTCTCTAAGAACCCCCGGAGTCACCTAGTGCAG”, for which the binding signal is 40700 fluorescence intensity (a.u.).

With “AGGGCGAGGAGGCGCTTGAGGGCGTCGAGCTTGTCGGCATCGGAGTCACCTAGTGCAG”, the binding signal was 28400 fluorescence intensity (a.u.).

For the sequence “GCAGGGCAGGCTGACAGCTCATCTTCTCAGAGGATCCGATCGGAGTCACCTAGTGCAG”, the binding signal was 5100 fluorescence intensity (a.u.).

Take “GCTGGCCCATCTCCTTGCCCACCCATGGGCCTGAAAGCCGCGGAGTCACCTAGTGCAG”: the binding signal is 49900 fluorescence intensity (a.u.).

As to “TTCCCAAAAGGAGGCCCAATGAGAACTTGTATAGTCCTATCGGAGTCACCTAGTGCAG”, the binding signal was 19500 fluorescence intensity (a.u.).

As to “TCTTTTCTAAGTCATGTTAGACCAATAGAGATTTCTCAAACGGAGTCACCTAGTGCAG”, the binding signal was 27600 fluorescence intensity (a.u.).

As for “TGAGGATGCAAGAGAATCCTAAAAGGTAAGGCAGCATGCACGGAGTCACCTAGTGCAG”, the binding signal was 44100 fluorescence intensity (a.u.).

In the case of “ACGGGCTCGTCGAGCTGCTCTGGTGCAATGGCCACGTCATCGGAGTCACCTAGTGCAG”, the binding signal is 28400 fluorescence intensity (a.u.).

Consider “GCCCTCCCTGTCATCCCCGTCACCCATCCTGCCTGCTTTTCGGAGTCACCTAGTGCAG”, for which the binding signal was 8530 fluorescence intensity (a.u.).

As to “TCCCTCTGACATGGTTCATTGATAGGTGGACTCTCTATTCCGGAGTCACCTAGTGCAG”, the binding signal was 3240 fluorescence intensity (a.u.).

Take “CCCGCCGTCGCCGGGGAAGACGACACGCCCGCCGTCCTTGCGGAGTCACCTAGTGCAG”: the binding signal is 3580 fluorescence intensity (a.u.).

Take “GCACCTTGAATGAATTATCTAGCAAAGCCAGCGTAGACGTCGGAGTCACCTAGTGCAG”: the binding signal is 30200 fluorescence intensity (a.u.).

Turning to “GCATGCAGGGCATGGCGAGACGGTGACGTGCTCCAAGGCGCGGAGTCACCTAGTGCAG”, the binding signal is 4760 fluorescence intensity (a.u.).

Take “CTGAATTTGACTCTTGGATGGTGACTATGATGTCCAAGTACGGAGTCACCTAGTGCAG”: the binding signal is 45100 fluorescence intensity (a.u.).

In the case of “CATATAACAAGTGACTGGCACACAAACCCACAATGAAGTGCGGAGTCACCTAGTGCAG”, the binding signal is 43500 fluorescence intensity (a.u.).

For the sequence “ATTTCTAATGCCACGTTAACGCCACGTGGAAAGAAGACCGCGGAGTCACCTAGTGCAG”, the binding signal was 17900 fluorescence intensity (a.u.).

Consider “ACACTAATTTCAAGGTTGCTCGTGAGTCATAATCCTGACGCGGAGTCACCTAGTGCAG”, for which the binding signal was 7720 fluorescence intensity (a.u.).

For “GCCGCTGCACCGCCCCAGCCTCCTCCTCCCCACCGATGCCCGGAGTCACCTAGTGCAG”, the binding signal was 3150 fluorescence intensity (a.u.).

For the sequence “TTGGAGGGGAAGCTATCGTGTATCCACTGCGGAGCACGGCCGGAGTCACCTAGTGCAG”, the binding signal is 3650 fluorescence intensity (a.u.).

For “ACCTTCTAGACAAGGGTATGATGACATGTACCGATCCCAACGGAGTCACCTAGTGCAG”, the binding signal is 6680 fluorescence intensity (a.u.).

As to “GCGCCCCATCCACGCGTCATGCATCCACGTCGGGGCTGCACGGAGTCACCTAGTGCAG”, the binding signal was 11600 fluorescence intensity (a.u.).

With “AAAGAGATTATGCGGATATGCCCTTGCAAACCGGGGCAGTCGGAGTCACCTAGTGCAG”, the binding signal is 49900 fluorescence intensity (a.u.).

As to “CAGCAGCAGCAGCAGCCGCCGCCTCCGTCCGTCCGTCCGTCGGAGTCACCTAGTGCAG”, the binding signal was 3230 fluorescence intensity (a.u.).

For “AATGGGGCTATAGGTAATTATGCTTAGAAGTCCGGTTCATCGGAGTCACCTAGTGCAG”, the binding signal is 5130 fluorescence intensity (a.u.).

Consider “GTTATCGTCATTACGTCAATACGTGTTTTCGAAAATAATTCGGAGTCACCTAGTGCAG”, for which the binding signal was 4860 fluorescence intensity (a.u.).

For the sequence “CTTTTGGTCTCGCGCCCACTGACACGTGGGTCCCACGCTCCGGAGTCACCTAGTGCAG”, the binding signal was 6100 fluorescence intensity (a.u.).

In the case of “GAGGAGGAGGAGGCTGATGTGGCAGCCTGACATGTGGGGCCGGAGTCACCTAGTGCAG”, the binding signal was 7020 fluorescence intensity (a.u.).

“TACTGCATGCGCAAAGAGTTAATCCGTGGGGCTCGTGGGACGGAGTCACCTAGTGCAG”: the binding signal was 45300 fluorescence intensity (a.u.).

As for “GCCTGTGGCCCACGCCGTCAGTGGGAGTGGCGGTGTCGGGCGGAGTCACCTAGTGCAG”, the binding signal was 3960 fluorescence intensity (a.u.).

As for “ATTCCAATTCCAGCTCAATGCTGCACGGAATCTCCTCTTCCGGAGTCACCTAGTGCAG”, the binding signal was 4140 fluorescence intensity (a.u.).

Consider “TGTAAGCATCAGCATGTCAAGGTTAACACCTCACTATCTCCGGAGTCACCTAGTGCAG”, for which the binding signal is 4630 fluorescence intensity (a.u.).

For the sequence “CTTCAGTTATGTTAATTACATGTCATTTGTTTTGTTACAACGGAGTCACCTAGTGCAG”, the binding signal was 4920 fluorescence intensity (a.u.).

As to “ATACATAGCCATATATAAAATTAATGTGATAACATATTCTCGGAGTCACCTAGTGCAG”, the binding signal is 3660 fluorescence intensity (a.u.).

With “GGTGTGTGTATGTGTTTATATGGTGAGTGTACACACGTTGCGGAGTCACCTAGTGCAG”, the binding signal is 3150 fluorescence intensity (a.u.).

For “ATGTTGACTGGACTAGCACGTGTACGCCACGTAGACCAAACGGAGTCACCTAGTGCAG”, the binding signal is 4790 fluorescence intensity (a.u.).
